In PubChem BioAssay (NCI):
This is part of a sample that, as a whole, favours compounds with a hit. Of some 83,000 tested, about 20% had one in any assay.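 Treatment: one concentration, 48 hours, 96-well format. Scoring: percent growth, with anything below 10 considered active.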 Values without a mark were called inactive. Active and inactive are the calls of the source.

What was measured:
Test in all cases: NCI-60 one-dose screen, 48 h (100 = growth as untreated, 0 = no growth, -100 = all killed)
Details in all cases: 10 µM
HCT-15 colon = test system: HCT-15 colon
HT29 colon = test system: HT29 colon
SNB-75 CNS = test system: SNB-75 CNS
SNB-19 CNS = test system: SNB-19 CNS
U251 CNS = test system: U251 CNS
PC-3 prostate = test system: PC-3 prostate
SK-MEL-5 melanoma = test system: SK-MEL-5 melanoma
UACC-62 melanoma = test system: UACC-62 melanoma
LOX IMVI melanoma = test system: LOX IMVI melanoma
SK-MEL-28 melanoma = test system: SK-MEL-28 melanoma
SK-MEL-2 melanoma = test system: SK-MEL-2 melanoma
SN12C renal = test system: SN12C renal
UO-31 renal = test system: UO-31 renal
TK-10 renal = test system: TK-10 renal
ACHN renal = test system: ACHN renal
CAKI-1 renal = test system: CAKI-1 renal
CCRF-CEM leukemia = test system: CCRF-CEM leukemia
MOLT-4 leukemia = test system: MOLT-4 leukemia
EKVX NSCLC = test system: EKVX NSCLC
A498 renal = test system: A498 renal

| Structure (SMILES) | growth (HCT-15 colon) | growth (HT29 colon) | growth (SNB-75 CNS) | growth (SNB-19 CNS) | growth (U251 CNS) | growth (PC-3 prostate) | growth (SK-MEL-5 melanoma) | growth (UACC-62 melanoma) | growth (LOX IMVI melanoma) | growth (SK-MEL-28 melanoma) | growth (SK-MEL-2 melanoma) | growth (SN12C renal) | growth (UO-31 renal) | growth (TK-10 renal) | growth (ACHN renal) | growth (CAKI-1 renal) | growth (CCRF-CEM leukemia) | growth (MOLT-4 leukemia) | growth (EKVX NSCLC) | growth (A498 renal) |
| --- | --- | --- | --- | --- | --- | --- | --- | --- | --- | --- | --- | --- | --- | --- | --- | --- | --- | --- | --- | --- |
| Cc1ccc(-c2nc(Nc3ccccc3C(=O)O)c3ccccc3n2)cc1 | 4.66% (active) | 17.8% | 15.7% | 8.82% (active) | 18.4% | 15.7% | -24.8% (active) | 11% | 8.57% (active) | 28.8% | 5.75% (active) | 22.2% | 12.6% | 58.9% | 7.89% (active) | 21.1% | 12.8% | 10.9% |  |  |
| COc1cc(OC(F)(F)F)ccc1C(=O)Nc1sc2c(c1C#N)CCC(=O)C2 | 14.6% | 95% | 93.7% | 91.8% | 7.29% (active) | 37.6% | 72.3% | 65.6% | 64.7% | 121% | 105% |  | 62.4% | 94.2% | 87.1% | 71.6% |  | 90.8% | 46.7% | 137% |
| CN(C)c1ccc(/C=C/C(=O)c2ccc(NC(=O)CN3C(=O)NC(C)(c4ccccc4)C3=O)cc2)cc1 (stereo not drawn) | 26.9% | 19.5% | 80.6% | 70.5% | 46% | 43.3% | 23.2% | 46.6% | 41.4% | 70.7% | 76.5% | 73.4% | 57.7% | 97.3% | 59.8% | 66.4% | 53.1% | 36.6% |  | 85.5% |
| O=c1[nH][nH]c(Nc2ccccc2)c1N=Nc1ccc(F)cc1 | 70.1% | 107% | 59.4% | 95.3% | 99.9% | 95.5% | 96.6% | 92.1% | 102% | 108% | 94.1% | 79.6% | 66.2% | 94.5% | 86.2% | 59.3% | 93.9% |  |  |  |
| N#Cc1ccc(NC(=O)CSc2ccc(-c3ccc(Br)cc3)nn2)cc1 | 72.7% | 84.1% | 76% | 64% | 87.7% | 58.6% | 4.86% (active) | 29.9% | 52.8% | 62.4% | 57.9% | 73.5% | 54.6% | 103% | 64.5% | 67.2% | 57.9% | 42.6% |  | 89.4% |
| NC1=NC(c2ccccc2Cl)N=C(Nc2nn[nH]n2)N1 (stereo not drawn) | 103% | 115% | 95.2% | 99.6% | 97.5% | 103% | 98% | 94.1% | 94.2% | 124% | 116% | 107% |  | 99.6% | 103% | 94.5% | 151% | 124% |  | 104% |
| O=C(Nc1nc2ccccc2s1)c1ccc(Br)cc1 | 85.8% | 87.3% | 107% | 98.8% | 107% | 82.1% | 70.5% | 73.3% | 82.9% | 90.7% |  | 89.9% | 76.1% | 104% | 94.8% | 91.1% | 85.6% | 74.3% | 63.5% | 115% |
| O=C(c1ccc(O)cc1)C1[C@H](c2ccc(Br)cc2)[C@@H](c2ccccc2)NC12C(=O)Nc1ccc(Br)cc12 (stereo partly drawn) | -47.3% (active) | -31.5% (active) | 45.8% | 11.8% | -48.7% (active) | 21.4% | -76.7% (active) | -35.7% (active) | -100% (active) | 26.2% | -21.1% (active) | -83.5% (active) | -27.3% (active) | -5.38% (active) | 2.27% (active) | 3.36% (active) | 19.7% | 12.4% |  | 10.9% |
| Cc1noc2c(Cc3ccccc3)nn(CC(=O)N/N=C/c3ccc(Br)cc3)c(=O)c12 | 76.5% | 71.1% | 35.3% | 75.4% | 18.4% | 82.7% | 85.5% | 79.7% | 45.9% | 99.5% | 106% | 8.51% (active) | -32.3% (active) | 17.8% | 6.21% (active) | 58.4% | 96.8% | 93.9% |  | -62.4% (active) |
| O=c1oc2ccc(-c3ccc(F)cc3F)cc2c(=O)n1-c1ccc(F)c(Cl)c1 | -23.6% (active) | 23.1% | -23.7% (active) | 12.5% | 7.08% (active) | 5.69% (active) | -91.6% (active) | -60.2% (active) | -69.9% (active) | -21% (active) | -67.4% (active) | -17% (active) | -5.43% (active) | 11.9% | -12.7% (active) | -20.4% (active) | -5.97% (active) | -30.7% (active) |  | -20.8% (active) |
| Cc1cc(C)nc(/N=C(\N)Nc2ccc(S(=O)(=O)Nc3nc(C)cc(C)n3)cc2)n1 | 104% | 116% | 78% | 102% | 106% | 105% | 102% | 100% | 98.6% | 106% | 107% | 111% | 85% | 105% | 115% | 100% | 96.2% | 104% |  | 112% |
| COc1ccc(C(=O)Nc2sc3c(c2C#N)CCC(=O)C3)cc1C(F)(F)F | -69.8% (active) | -31.4% (active) | -15.2% (active) | -5.9% (active) | 3.33% (active) | 8.45% (active) | -92.2% (active) | -25.5% (active) | -15% (active) | -12.6% (active) | -17.6% (active) |  | -18.2% (active) |  | -29.9% (active) | -28.1% (active) | 5.05% (active) | 3.42% (active) | -0.293% (active) | 63.3% |
| COc1ccc(CN2[C@H](C(=O)NCc3ccc(C(=O)NO)cc3)Cc3c([nH]c4ccccc34)[C@H]2C2CC2)cc1 | 44.4% | 39.7% | 74.5% | 63.4% | 47.9% | 54.6% | 67.3% | 20.9% | 35.1% | 43.7% | 44.9% | 70.5% | 66.4% | 53.2% | 76.4% | 72.3% | 28.8% | 26.6% |  | 65% |
| C=C1CCC2C3(C)COC(c4ccccc4F)OC3CCC2(C)C1C/C=C1/C(=O)OCC1O (stereo not drawn) | -20% (active) | -14.6% (active) | -58.3% (active) | -93.4% (active) | -95.4% (active) | -17.5% (active) | -91.1% (active) | -7.01% (active) |  | -66.1% (active) | -59.2% (active) | -40.9% (active) | -96.5% (active) | -67.1% (active) | -99.4% (active) | -40.7% (active) | 15.1% | 9.47% (active) | -51.6% (active) | 101% |
| COc1cc2c(c(OC)c1OC)C(=O)CC(c1cccc(NC(=O)c3cccc(N)c3)c1)O2 (stereo not drawn) | 64.9% | 94.7% | 77.6% | 86.1% | 81.1% | 70.9% | 61.9% | 70.2% |  | 100% | 85.2% | 74.3% | 58.6% | 118% | 84.6% | 65.9% | 49.4% | 43.1% | 91.9% | 98.8% |
| CN1CCN(Cc2ccc(NC(=O)c3cncc(C#Cc4cnc5ccc(N[C@@H]6CCOC6)nn45)c3)cc2C(F)(F)F)CC1 | -85.6% (active) | -44.4% (active) | -96.1% (active) | -100% (active) | -82.3% (active) | -46.9% (active) | -100% (active) | -90% (active) | -100% (active) | -95.3% (active) |  | -98.6% (active) | -98.6% (active) | -82.2% (active) | -100% (active) | -98.1% (active) | -4.84% (active) | -19% (active) | -99.6% (active) | -97.6% (active) |
